Compounds with a hit are over-represented: about 2.1% of the library has one in this group of screens.
aSyn yeast inh: alpha-synuclein toxicity inhibition in yeast; Potency, µM (doses to about 46.1 µM), inactives show at the top dose growth rescue (activation), usual class: activators; Yeast expressing alpha-synuclein, growth rescue, BacTiter-Glo, 24 h; 0.14% of 370,000 active; AID 652106; also: % of control where 0% means no effect; nearly all actives have a fitted effect of over 65% in size
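Screening used galactose-induced yeast with toxic alpha-synuclein levels, exposed to compound for 24 hr at 30 deg C. Cell growth, read with BacTiter-Glo luminescence, gave the measured signal.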
TDP43 rescue: TDP-43 toxicity inhibition in yeast | TDP-43 expressing yeast growth rescue, BacTiter-Glo, 24 h | Potency, µM (titrated, usually from 46.1 µM), without a hit: at the top dose growth rescue (activation), most hits filed as activators | 1.8% of 410,000 active | AID 652104; also: % of control where 0% means no effect; nearly all actives have a fitted effect of over 50% in size
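Growth rescue of TDP-43-toxic yeast measured as ATP luminescence (BacTiter-Glo). Cells grown to mid-log in raffinose, induced in galactose at OD600=0.02, exposed to compound 24 hr at 30 deg C.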
Abeta rescue: A-beta toxicity reversal in yeast. yeast expressing A-beta42, growth rescue, OD600, 48 h; response scale: 0% DMSO, 100% iron-clioquinol control. Potency, µM (top dose mostly 46.1 µM), most hits filed as activators. 0.063% of 410,000 active. AID 1347071; also: nearly all actives have a fitted effect of over 55% in size
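Growth rescue measured by 600 nm absorbance after 48 h yeast culture at 30 C with compound. Values normalized between DMSO and an equimolar ferric chloride plus clioquinol control.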
FUS suppressor: rescues growth of FUS-expressing yeast. Potency, µM (titrated, usually from 76.6 µM), actives largely listed as activators. 0.24% of 390,000 active. AID 1347120. S. cerevisiae FUS-expressing, growth rescue, OD600, 24 h;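 also: plate controls were DMSO vehicle for no effect and reference control for full effect; nearly all actives have a fitted effect of over 55% in size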
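Steps: raffinose overnight preculture; dilution to OD 0.005 in 2% galactose minimal medium; compound addition (concentration series); 24hr at 30C, 99% humidity; absorbance read at 600 nm.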
* marks the source's active call; other numbers are inactive results; i = inactive; ? = inconclusive; . = not tested or not shown; [ ] = another dose, or the depositor's remark. Calls follow the shape of the dose curve; as a rule, active = well fitted curve in the direction sought with a large enough effect; inconclusive = small, poorly fitted or top-dose-only effect, or another doubt; inactive = no such curve, though single readings can be large; an effect the other way counts as inactive or inconclusive. Potency is read from the fitted curve at half-maximal effect.

SMILES	aSyn yeast inh	TDP43 rescue	Abeta rescue	FUS suppressor
CCOC(=O)c1cnc(SC2CC(=O)N(c3ccccc3)C2=O)nc1N (stereo unspecified)	-4%	-10%	i	i
Cc1nn2c(C)c(C(=O)NCCc3ccccc3)cnc2c1-c1ccccc1	.	18µM*	i	i
CCOCCCNC(=S)N1CCN(c2nc(-c3ccccc3)cs2)CC1	-4%	20µM*	?	i
Cc1ccc(CN(C(=O)c2csnn2)C(C(=O)NC2CCCC2)c2ccccn2)cc1 (stereo unspecified)	10%	-3%	i	i
COc1ccc(Cl)cc1NC(=O)CC(C)=O	1%	0%	i	i
CCCOc1ccc(C(=O)CCC(=O)OCC(=O)N(CC)c2c(N)n(Cc3ccccc3)c(=O)[nH]c2=O)cc1	0%	14%	i	i
Cc1ccc(C)n1NC(=O)c1ccccc1	-2%	-2%	i	20µM*
CCC1(CC)NC(=O)N(CC(=O)Nc2ccc(-n3cnnn3)cc2)C1=O	0%	11%	i	i
O=C(Cc1ccc([N+](=O)[O-])cc1)c1ccc(O)cc1O	-9%	16µM*	i	i
Cc1[nH]c(-c2ccc(F)cc2)cc1C(=O)N1CCN(c2ccc(Cl)cc2)CC1	?	16µM*	i	i
C=C1C(=O)[C@]23C[C@H]1CCC2[C@@]1(C)C(C[C@@H]3O)[C@](C)(C(=O)OC)CC[C@@H]1O (stereo partly specified)	-51%	3.2µM*	i	i
CCS(=O)(=O)n1nc(-c2ccc(Cl)cc2)nc1SC	0%	16µM*	i	i
S=c1[nH]c2ccccc2n2cccc12	0%	13µM*	11µM*	i
CCCNC(=O)c1cc2c(c(-c3cccc(-c4ccccc4F)c3)n1)[C@@H](CCO)N(C(=O)CC1CC1)C2	0%	14µM*	i	?
CCSc1nc(N)c(C#N)c(-c2ccco2)c1C#N	1%	3%	i	i
COC1=C(Nc2ccc(O)cc2)C(=O)c2ccccc2C1=O	-12%	?	i	i
COC(=O)[C@@]12C[C@@H](CC(=O)NCCCN3CCCC3=O)C(=O)N(Cc3cccc4ccccc34)C1=CCC(C)(C)C2	-2%	22%	i	?
COc1ccc2nc(N3C(=O)CC(Cc4ccc(C)cc4)C3=O)sc2c1 (stereo unspecified)	1%	7%	i	i
O=C(CCl)NCc1cc(-c2ccc(Cl)cc2)no1	-8%	10µM*	i	i
Cc1ccc(S(=O)(=O)Nc2ccc3nc(C)sc3c2)cc1	1%	29%	i	i
CC(C)(C)C1CCc2nc(NC(=O)Cc3cn4ccsc4n3)sc2C1 (stereo unspecified)	9%	16µM*	i	?
COc1ccc(-c2nc(CCNC(=O)c3c(F)cccc3Cl)cs2)cc1	.	18µM*	i	i
O=C(NCCc1ccccc1)c1cnc2sc(N3CCOCC3)nn2c1=O	.	-8%	i	i
CCCOc1ccc(CNC(=O)CCCn2ncn3c(cc4sc(CC)cc43)c2=O)cc1	.	16%	i	i
CC1CCN(c2ccccc2NC(=O)c2ccc(F)cc2)CC1	.	13µM*	i	i
SMILES	aSyn yeast inh	TDP43 rescue	Abeta rescue	FUS suppressor
Cc1cc(OCc2cc(C(=O)N(C)C(C)c3ccccn3)no2)cc(C)c1Cl (stereo unspecified)	2%	22µM*	?	?
COc1ccc(NC(=O)NCc2cccn2C)c(OC)c1	-2%	-3%	i	28µM*
Cn1c(N)c(C(=O)CSc2ccc3c(c2)OCCO3)c(=O)n(C)c1=O	-11%	-2%	i	i
COc1cccc(-c2nc(NC(C)(C)C)c3ccccc3n2)c1O	-11%	?	i	i
Cc1cc(C)cc(NC(=O)Nc2cccs2)c1	.	13%	i	i
CCC1=C(OC(=O)N(CC)CC)N2C(=O)OC(=NCC(=O)OC)[C@]2(Cc2ccccc2)[C@H]2C1=CC[C@H]1C(=O)N(CC(=O)OC)C(=O)[C@H]12	1%	4%	i	i
Cc1ccc(N(C)S(=O)(=O)c2cccc(C(=O)Nc3nnc(C4CC4)s3)c2)cc1	0%	.	i	i
Cc1nc2cc(NCc3nc4ccccc4n3Cc3ccccc3)ccc2n1C	-8%	-11%	i	.
COc1ccc([C@H]2CC(=O)C=C(c3cc(F)ccc3F)C2)cc1OC	7%	22µM*	i	i
O=C(NC(=S)Nc1ccc(N2CCOCC2)cc1)c1ccccc1	-2%	-11%	i	i
CC(C)CC(=O)NC(=S)Nc1ccccc1N1CCCC1	10%	23%	7.1µM*	i
Cc1ccc(C)c(S(=O)(=O)ON2C(=O)c3ccccc3C2=O)c1	2%	-7%[0.397 µM]	i	i
Oc1ccccc1CNc1cccc2cccnc12	-25%	14µM*	i	i
COc1ccc(C(=O)c2ccc([N+](=O)[O-])cc2Cl)cc1	5%	11µM*	i	i
COc1ccc(/C=C/c2onc(C)c2S(=O)(=O)N2CCC(C(=O)N3CCCCC3)CC2)cc1	.	-7%	i	i
O=C(COc1ccc2c3c(c(=O)oc2c1)CCC3)N1CCN(c2ccc(F)cc2)CC1	8%	32µM*	i	i
C[C@H](CO)N1C[C@H](C)[C@H](CN(C)S(=O)(=O)c2cccc(F)c2)Oc2cc(Br)ccc2S1(=O)=O	-2%	17%	i	i
Oc1ccc(Oc2ccc(Oc3ccc(O)cc3)cc2)cc1	4%	20µM*	i	i
FC(F)(F)c1cccc(N2CCN(c3ncnc4c3nc3n4CCCC3)CC2)c1	.	16µM*	i	i
O=C(c1cccc(Cl)c1)N1c2nc(-c3ccco3)nn2C2(CCCCC2)[C@@H]2CCCC[C@@H]21	.	8%	i	i
CCNC(=O)CSc1nnc(-c2cccc(S(=O)(=O)N(CC)CC)c2)n1CCc1ccccc1	4%	-4%	i	i
O=C(COc1ccc2ccc(=O)oc2c1)N1CCN(c2ccccc2)CC1	15%	20µM*	i	i
CC(C)C[C@@H](CN1CCC[C@@H]1CN1C(=S)NC[C@@H]1Cc1ccc(O)cc1)N1C[C@H](Cc2ccc(O)cc2)N(CCc2ccccc2)C1=S	-4%	-1%	i	35µM*
O=C(NCc1ccc(C(F)(F)F)cc1)c1ccc(-c2cccnc2)c2ccoc12	-5%	13µM*	i	?
O=C(Cn1ncc2c1-c1ccccc1OC2)N(Cc1ccco1)C1CCCCC1	2%	?	i	i
SMILES	aSyn yeast inh	TDP43 rescue	Abeta rescue	FUS suppressor
Cc1c(NC(=O)C(=O)/C=C(/O)c2ccccc2)c(=O)n(-c2ccccc2)n1C	11%	-49%	i	.
O=C(COC(=O)c1cnc(Cl)c(Cl)c1)NC1CCCCCC1	-1%	2%	i	i
COc1ccc(Oc2c(OC)cc([N+](=O)[O-])c3ncccc23)cc1	3%	35µM*	i	i
CCCn1c(NC(=O)c2cccc(C)c2C)nc2ccccc21	?	20µM*	i	i
COc1cccc(NC(=O)CCSc2ccc3ccccc3n2)c1	13%	13µM*	i	.
COCC(=O)Nc1ccc(C(N)=O)cc1	-1%	-13%	i	i
Cc1nc2ccc(-c3ccccc3)cc2o1	-12%	22%	i	i
O=C(NC(=S)Nc1ccc(N2CCOCC2)cc1)c1cccc(Cl)c1	0%	16µM*	i	i

Source: PubChem BioAssay (National Center for Advancing Translational Sciences (NCATS))
